Assay results reported in PubChem BioAssay (NCI).
This is part of a sample that, as a whole, favours compounds with a hit. Of some 79,000 tested, about 15% had one in any assay. Cut-off read from the data, not from the text of the source: active = growth inhibition above about 70%; inactive = the rest.

Assays:
[1] = NCI Yeast Anticancer Drug Screen. Data for the rad50 strain (AID 155);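 note: 0% = growth of vehicle-only cultures of the same strain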; conditions: S. cerevisiae rad50 strain growth inhibition; at 50.0 µM; stronger effect = higher value
In short: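 Growth of the mutant yeast was measured after compound exposure and referenced to vehicle-treated cultures.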

[2] = NCI Yeast Anticancer Drug Screen. Data for the mec2-1 strain (AID 157); conditions: S. cerevisiae mec2-1 strain, at 50.0 µM, stronger effect = higher value
In short: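 Growth inhibition is read against vehicle-treated controls after compound exposure of the mec2-1 yeast strain, which is defective in DNA damage repair or cell cycle control.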

[3] = NCI Yeast Anticancer Drug Screen. Data for the sgs1 mgt1 strain (AID 161);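 note: 0% = growth of cultures given vehicle only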; conditions: S. cerevisiae sgs1 mgt1 strain, at 50.0 µM, stronger effect = higher value
In short: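 Growth of a repair-deficient yeast mutant was monitored after compound treatment and expressed as inhibition relative to vehicle-treated cultures.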

[4] = NCI Yeast Anticancer Drug Screen. Data for the cln2 rad14 strain (AID 165);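 note: 0% = growth equal to vehicle treated cultures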; conditions: S. cerevisiae cln2 rad14 strain, at 50.0 µM, stronger effect = higher value
In short: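 Growth inhibition, relative to vehicle-treated controls, is the read-out. The test organism is a yeast strain with defined genetic alterations, cln2 rad14.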

[5] = NCI Yeast Anticancer Drug Screen. Data for the bub3 strain (AID 167); conditions: S. cerevisiae bub3 mutant strain, at 50.0 µM, stronger effect = higher value
In short: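 Whole-cell yeast assay. The mutant strain was incubated with compounds, and growth inhibition was determined by comparison with vehicle-treated cells.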

[6] = NCI Yeast Anticancer Drug Screen. Data for the mlh1 rad18 strain (AID 175); conditions: S. cerevisiae mlh1 rad18 strain growth inhibition; at 50.0 µM; stronger effect = higher value
In short: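 Cells of a genetically altered yeast strain, deficient in DNA damage repair, were treated with compound. Their growth was then compared with that of vehicle-treated cultures to give inhibition.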

Measured: growth inhibition

CCCCCCCCCc1ccc(OC(=O)CCC)cc1
inactive: [1] 2.4% | [2] -22.6% | [3] -15.1% | [4] -50% | [5] -2.95% | [6] 20.7%

C=C1C(=O)OC2C1CC(OC(C)=O)/C(C)=C/CCC1(C)OC21 (stereo not given)
inactive: [1] -4.5% | [2] -35.3% | [3] 6% | [4] -6.25% | [5] -27.6% | [6] -68.2%

OCCN(CCO)c1ncnc2c1ncn2CCc1ccccc1
inactive: [1] 13.6% | [2] -0.25% | [3] 16.2% | [4] -16% | [5] 4.1% | [6] -2.25%

CC(=O)NC1(C)C(=O)N=C(N)N=C1N (stereo not given)
inactive: [1] 11.2% | [2] 4.3% | [3] 11.1% | [4] -29.8% | [5] -4.9% | [6] 8.8%

CCCCCCCCCCCCCCCCCCCOc1ccc(OCCCCCCCCCCCC)cc1
inactive: [1] 35% | [2] -7.15% | [3] 25.9% | [4] -40.1% | [5] -1.35% | [6] -15.9%

COc1cccc(C2ON=C(c3ccccc3)N2C23CC4CC(CC(C4)C2)C3)c1 (stereo not given)
inactive: [1] 8.5% | [2] -3.4% | [3] -34.2% | [4] -6.7% | [5] 10.1% | [6] 14.9%

CCOC(=O)CN1C(=O)C(=O)N(c2ccc(OC)c3ccccc23)C1=O
inactive: [1] -46.1% | [2] -17.2% | [3] -54.7% | [4] -40% | [5] -1.3% | [6] -27.6%

Cc1ccc(S(=O)(=O)OC2CC(C(C)(C)C)CCC2c2ccccc2)cc1 (stereo not given)
inactive: [1] -29.1% | [2] -7% | [3] -48.9% | [4] -84.2% | [5] -5.15% | [6] 5.9%

C/C(=C/c1ccccc1)OC(=O)c1ccccc1
inactive: [1] 25.7% | [2] 4.55% | [3] 10.8% | [4] -1.85% | [5] 26.4% | [6] 36.2%

c1ccc2c(c1)nnn2CN1CCOCC1
inactive: [1] -6.3% | [2] 17.1% | [3] -26.6% | [4] -22.9% | [5] 3.15% | [6] 5.7%

CC(=O)OCC(=O)C1(C)CCC2(C)CCC3(C)C(=CC(=O)C4C5(C)CCC(=O)C(C)(C)C5CCC43C)C2C1 (stereo not given)
inactive: [1] -2.95% | [2] -30.8% | [3] 2.7% | [4] -2.25% | [5] 13.7% | [6] 15.4%

CC1(C)COC(C2(C)C(=O)C=C(c3ccccc3)c3ccccc32)=N1 (stereo not given)
inactive: [1] 25.3% | [2] -11.8% | [3] 29.8% | [4] 12.8% | [5] 3.9% | [6] 11.8%

CCOC(=O)CC(=O)c1ccccc1SC
inactive: [1] 13.2% | [2] -1.55% | [3] -6.1% | [4] 4.4% | [5] -1.45% | [6] 17.4%

C[N+](C)([O-])Cc1ccccc1
inactive: [1] -12.9% | [2] -27.4% | [3] -19.4% | [4] -0.8% | [5] -5.2% | [6] -16.9%

CSc1nc2c(nc(N)n2C2OC(CO)C(O)C(O)C2O)c(=O)n1C (stereo not given)
inactive: [1] 3.1% | [2] 20% | [3] 26.3% | [4] 33.9% | [5] 11.2% | [6] 39.4%

CCCC(/C(C)=N/NC(N)=O)C1CCCCC1 (stereo not given)
inactive: [1] 14.2% | [2] 7.45% | [3] -2.6% | [4] 1% | [5] -5.1% | [6] 2%

CC(=O)OC[C@]1(C)CCCC2(C)C1CCC1C=C(C)[C@H]3CCC12C3 (stereo not given in full)
inactive: [1] 2.05% | [2] -2.85% | [3] -17.8% | [4] -1.65% | [5] -3.1% | [6] 11.3%

C[Si](C)(C)CSCCO
inactive: [1] -13.7% | [2] -6.45% | [3] -20.8% | [4] -16.1% | [5] -14.7% | [6] -1.6%

O=c1[nH]c(=S)c2cncnc2n1C1OC(CO)C(O)C1O (stereo not given)
inactive: [1] 15.8% | [2] 11.8% | [3] -6.6% | [4] 10.2% | [5] -28.3% | [6] -26.4%

Nc1nc(N)c(N=Nc2ccc([N+](=O)[O-])cc2)c(=O)[nH]1
inactive: [1] -0.9% | [2] -16.9% | [3] -12% | [4] 9% | [5] 0.7% | [6] -3.9%

C#CCN1CCCC1
inactive: [1] -9.4% | [2] -4.35% | [3] -11% | [4] 22.1% | [5] 27.7% | [6] 10.2%

Cc1ccc(S(=O)(=O)N2CC(CCl)N(S(=O)(=O)c3ccc(C)cc3)CC2CCl)cc1 (stereo not given)
inactive: [1] 28.5% | [2] 7.45% | [3] 20.6% | [4] 10.4% | [5] 4.35% | [6] 20.9%

CC(C)N(CCSC(=O)N1c2ccccc2Sc2cccnc21)C(C)C
inactive: [1] -2% | [2] 0.8% | [3] -18.9% | [4] -12.3% | [5] 1.45% | [6] 1.6%

Cc1[nH]c2ccccc2c1C1=CC(=O)N(c2ccccc2)C1=O
inactive: [1] -24.1% | [2] -23.6% | [3] 9.3% | [4] 21.4% | [5] -4.7% | [6] -7.9%

C=Cc1ccc(C)[n+](C[Si](C)(C)O[Si](C)(C)C[n+]2cc(C=C)ccc2C)c1
inactive: [1] -18.9% | [2] -11.1% | [3] -26.1% | [4] -4.2% | [5] -10.8% | [6] 9%

CC(C)(c1ccc(O)c([N+](=O)[O-])c1)c1ccc(O)c([N+](=O)[O-])c1
inactive: [1] -2.65% | [2] -2.75% | [3] -4.6% | [4] -26.4% | [5] -2.9% | [6] 7.2%

Cc1nn(C(=O)Cc2ccccc2)c2c1C(c1ccc([N+](=O)[O-])cc1)SC(N)=N2 (stereo not given)
inactive: [1] 11.4% | [2] 9.9% | [3] 22.4% | [4] 15.8% | [5] 8.15% | [6] 9.75%

O=C(O)c1ccc(OC2CCCCC2)cc1
inactive: [1] 6.85% | [2] 12.1% | [3] 42.1% | [4] 18.6% | [5] 11.4% | [6] 30.9%

CCCC(CCC)(C(=O)OCC)C(=O)OCC
inactive: [1] 1.45% | [2] 6.15% | [3] -1.3% | [4] -15.4% | [5] -4.25% | [6] 0.65%

CC(C(=O)O)[C@H]1CC[C@H]2[C@@H]3CCC4=CC(=O)CC[C@]4(C)[C@H]3CC[C@]12C (stereo not given in full)
inactive: [1] -3.5% | [2] -5.7% | [3] 7.15% | [4] -46.9% | [5] 2.5% | [6] -10.2%

CSc1nc[nH]c1C(N)=S
inactive: [1] -13.1% | [2] 3% | [3] 2.6% | [4] -7.4% | [5] -24.4% | [6] 8.7%

CCCCCCCCCCCCCCCCCCCCCCCCCC(=O)O
inactive: [1] 30.4% | [2] -20.2% | [3] 32.5% | [4] 4.5% | [5] 23.9% | [6] 4.95%

Cc1c(CN(C)C)ccc2ccccc12
inactive: [1] -6% | [2] -6.05% | [3] 3.95% | [4] -34.4% | [5] 0.6% | [6] -8.95%

COc1ccc(-c2c3c(nc4nc(SCC(=O)c5ccc(Br)cc5)nc(N)c24)CCCC3)cc1OC
inactive: [1] 0.05% | [2] -17.2% | [3] -27.9% | [4] -0.55% | [5] -16.6% | [6] 9.65%

O=C(Oc1ccccc1OC(=O)c1ccc(Cl)cc1)c1ccc(Cl)cc1
inactive: [1] 3.15% | [2] 6.4% | [3] 12.7% | [4] 6.7% | [5] -2.65% | [6] 8.6%

CC(=O)OCC1OC(Nc2[nH]c(=O)n(C)c(=O)c2-c2csc(N)n2)C(OC(C)=O)C(OC(C)=O)C1OC(C)=O (stereo not given)
inactive: [1] -12.8% | [2] -25.6% | [3] -32.9% | [4] 27.4% | [5] -8.9% | [6] -8.6%

CC(=O)Nc1c(C(=N)C#N)ncn1CCO
inactive: [1] 2.3% | [2] 10.2% | [3] 8.35% | [4] 11.2% | [5] -3.65% | [6] 5.5%

CC(C)(C)n1nnnc1N
inactive: [1] -8.55% | [2] -7.55% | [3] 6% | [4] -0.05% | [5] 11.1% | [6] -20.9%

CC(=O)OCC12CC(c3ccoc3)OC3CCC4C(=O)OC(CC1C)C4(C)C32 (stereo not given)
inactive: [1] -19.4% | [2] -29.4% | [3] -18.6% | [4] 4.3% | [5] -23.9% | [6] -22.8%

CCN1C(=NCCO)NS(=O)(=O)c2ccccc21
inactive: [1] -17.2% | [2] 3.4% | [3] -25.4% | [4] -1.95% | [5] -24.6% | [6] 0.35%
